{"source": "PubChem BioAssay AID430", "about": "(Sanford-Burnham Center for Chemical Genomics, 2006)", "note": "Among all 63,000 compounds or so, about 1,100 (1.7%) were called active. No stated cut-off is given here; in the data, active means cytotoxicity above about 50%; inactive means the rest. What follows is part of a selection rich in actives, with near analogues and random picks from the rest. Potency and affinity values are given separately.", "data": [{"test": "cytotoxicity in HPDE-C7 cells, cell-based, fluorescence, HTS (AID 430);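 further: cells exposed to compound for 48 hours before viability readout; 0% = vehicle and 100% = reference cytotoxic drug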", "settings": "HPDE-C7 pancreatic duct cells viability, at 10 µM, hits give high values", "values": [{"smiles": "Cc1cc(O)ccc1Nc1nc(-c2sc(N)nc2C)cs1", "cytotoxicity": "1.6% (inactive)"}, {"smiles": "Cc1ccc(N(CC(=O)NC2CCCCCC2)S(=O)(=O)c2c(C)nn(C)c2C)cc1", "cytotoxicity": "3.4% (inactive)"}, {"smiles": "CCOC(=O)C1CCN(Cc2ccc(OC)c(C)c2OC)CC1", "cytotoxicity": "2.2% (inactive)"}, {"smiles": "COc1cccc(-c2nn3c(-c4ccco4)nnc3s2)c1", "cytotoxicity": "-0.7% (inactive)"}, {"smiles": "CCCc1cc(N2CCCC(C(=O)Nc3cc(Cl)ccc3OC)C2)n2ncnc2n1", "note": "(stereo not given)", "cytotoxicity": "-9.9% (inactive)"}, {"smiles": "COc1ccc(-c2cc(C(F)(F)F)nc(SCCC(=O)NCc3ccco3)n2)cc1", "cytotoxicity": "-3.2% (inactive)"}, {"smiles": "CS(=O)(=O)c1ncc(Cl)c(C(=O)Nc2ccc(N3CCOCC3)cc2)n1", "cytotoxicity": "72.4% (active)"}, {"smiles": "COC(=O)c1ccc(CSc2ncnc3c2nnn3-c2ccc(OC)cc2)o1", "cytotoxicity": "-1% (inactive)"}, {"smiles": "CCn1cc(C(=O)N2CCCC2)c(=O)c2cc(S(=O)(=O)N3CCOCC3)ccc21", "cytotoxicity": "-4.3% (inactive)"}, {"smiles": "CCOC(=O)N1CCN(C(=O)CCn2c(=S)[nH]c3cc(OCC)c(OCC)cc3c2=O)CC1", "cytotoxicity": "1.3% (inactive)"}, {"smiles": "Cc1cc(=O)c2cc(Cl)ccc2[nH]1", "cytotoxicity": "-15% (inactive)"}, {"smiles": "Fc1ccc2[nH]c3c(N4CCN(c5ccccc5)CC4)ncnc3c2c1", "cytotoxicity": "10.8% (inactive)"}, {"smiles": "CCOC(=O)CSC1=C(C#N)C(c2sccc2C)CC(=O)N1", "note": "(stereo not given)", "cytotoxicity": "63.5% (active)"}, {"smiles": "COc1ccc(C)cc1NS(=O)(=O)c1ccc(NS(=O)(=O)c2ccc(NC(C)=O)cc2)cc1", "cytotoxicity": "-5.6% (inactive)"}, {"smiles": "CCOC(=O)Nc1ccc2c(c1)Sc1ccccc1N2C(=O)CCN1CCOCC1", "cytotoxicity": "11.7% (inactive)"}, {"smiles": "CCCCOc1ccc(OCCCC)c2c1NC1(N2)C(=O)N(C(C)=O)c2ccccc21", "cytotoxicity": "69.8% (active)"}, {"smiles": "CCN(CC)c1ccc(-c2nn3c(-c4cccnc4)nnc3s2)cc1", "cytotoxicity": "43.2% (inactive)"}, {"smiles": "COc1ccc(Cn2c(C)nc3oc4cc(OC)ccc4c(=O)c3c2=O)cc1", "cytotoxicity": "-21% (inactive)"}, {"smiles": "COc1ccc(N2CCN(C(=O)c3ccc(-n4nc(C)cc4C)cc3)CC2)cc1", "cytotoxicity": "-4.7% (inactive)"}, {"smiles": "CC(C)n1c(C(=O)OCC(=O)NCc2ccc3c(c2)OCO3)cc2sccc21", "cytotoxicity": "45% (inactive)"}, {"smiles": "CCOC(=O)N1CCN(S(=O)(=O)c2ccc(F)cc2)CC1", "cytotoxicity": "-1.6% (inactive)"}, {"smiles": "Cn1c(=O)[nH]c(=O)c2c1nc(N1CCOCC1)n2CC(O)COc1ccccc1", "note": "(stereo not given)", "cytotoxicity": "-10.9% (inactive)"}, {"smiles": "OCC(CO)(CO)N=Cc1cc(Br)ccc1O", "cytotoxicity": "8.1% (inactive)"}, {"smiles": "COc1ccc(NC(=O)CSc2nc3c(c(=O)n2-c2ccc(F)cc2)SCC3)cc1", "cytotoxicity": "14.2% (inactive)"}, {"smiles": "Cc1cc(NC(=O)c2c(-c3ccccc3Cl)noc2C)no1", "cytotoxicity": "-12.4% (inactive)"}, {"smiles": "O=C1CCC(=O)N1CC(=O)N1c2ccccc2Sc2ccccc21", "cytotoxicity": "-7.4% (inactive)"}, {"smiles": "Cc1cnc(NC(=O)CCCSc2nc3ccccc3s2)s1", "cytotoxicity": "-1.8% (inactive)"}, {"smiles": "Oc1ccc(Nc2nc(-c3ccc(O)cc3)cs2)cc1", "cytotoxicity": "78.4% (active)"}, {"smiles": "COc1cc(OC)cc(C(=O)N2CCC(n3c(C)nc4cc(F)ccc43)CC2)c1", "cytotoxicity": "3% (inactive)"}, {"smiles": "CCCCNC(=O)CS(=O)Cc1nc(-c2cccc(C)c2)oc1C", "note": "(stereo not given)", "cytotoxicity": "0.4% (inactive)"}, {"smiles": "COc1ccc(C(OC(=O)c2c(C)noc2C)C(=O)NC2CCCC2)cc1", "note": "(stereo not given)", "cytotoxicity": "1.7% (inactive)"}, {"smiles": "CCCSc1nc2c(cnn2-c2ccc(F)cc2)c(=O)[nH]1", "cytotoxicity": "-9.3% (inactive)"}, {"smiles": "COc1ccc(NC(=O)CSC2=C(C#N)C(c3ccco3)C3=C(CCCC3=O)N2)c(OC)c1", "note": "(stereo not given)", "cytotoxicity": "-2.1% (inactive)"}, {"smiles": "COc1ccccc1-n1cnc2cc(NC(C)=O)ccc21", "cytotoxicity": "-8.6% (inactive)"}, {"smiles": "CCOC(=O)Cc1nnc2c(Nc3ccccc3F)nc3nonc3n12", "cytotoxicity": "61.6% (active)"}, {"smiles": "Cc1ccc2[nH]c(=O)c(CN(Cc3nnnn3Cc3ccccc3)C3CCCC3)cc2c1", "cytotoxicity": "-16.4% (inactive)"}, {"smiles": "CCc1cccc(NC(=O)C2CCCN(S(=O)(=O)c3c(C)[nH]c(=O)[nH]c3=O)C2)c1", "note": "(stereo not given)", "cytotoxicity": "-1.3% (inactive)"}, {"smiles": "CCOC(=O)COc1cccc2c(=O)n(CC(=O)N3CCc4ccccc43)ccc12", "cytotoxicity": "-7.9% (inactive)"}, {"smiles": "CCSc1nnc(NC(=O)CN(C)S(=O)(=O)c2ccc(F)cc2)s1", "cytotoxicity": "-4.8% (inactive)"}, {"smiles": "COc1ccc(Cl)cc1S(=O)(=O)N1CCN(C(=O)c2cc(OC)c(OC)c(OC)c2)CC1", "cytotoxicity": "-17% (inactive)"}, {"smiles": "Cc1cc(C)c2c(=O)n(CC(=O)NCCCN3CCN(c4ccccc4F)CC3)sc2n1", "cytotoxicity": "88.5% (active)"}, {"smiles": "Cc1ccc(C(=O)C2=C(O)C(=O)N(CCCN3CCOCC3)C23C(=O)N(C)c2ccccc23)o1", "note": "(stereo not given)", "cytotoxicity": "-20.1% (inactive)"}, {"smiles": "COc1ccc(NC(=O)N2CCCC(c3nc(-c4ccc(C(C)C)cc4)no3)C2)cc1", "note": "(stereo not given)", "cytotoxicity": "56.3% (active)"}, {"smiles": "Cc1cc(Nc2cc(C)on2)n2ncnc2n1", "cytotoxicity": "1.6% (inactive)"}, {"smiles": "CCOC(=O)C(C)Oc1cccc2c(=O)n(CC(=O)N3CCN(C(=O)OCC)CC3)ccc12", "note": "(stereo not given)", "cytotoxicity": "-8.4% (inactive)"}, {"smiles": "O=C(CSCc1nc2ccccc2[nH]1)N1CCN(c2cccc(Cl)c2)CC1", "cytotoxicity": "7.4% (inactive)"}, {"smiles": "Cc1cc(C)n(-c2nnc(C)n2/N=C/c2cc(Br)ccc2OCc2ccccc2)n1", "cytotoxicity": "57.6% (active)"}, {"smiles": "O=C1CSC(=S)N1c1cccnc1", "cytotoxicity": "-9.7% (inactive)"}, {"smiles": "Nn1c(Nc2ccccc2)nc2sc3c(c2c1=O)CCC3", "cytotoxicity": "57.6% (active)"}, {"smiles": "COc1ccc(N2CCN(C(=O)CSc3ccccc3N)CC2)cc1", "cytotoxicity": "-6.2% (inactive)"}, {"smiles": "O=C(Oc1ccc2c(c1)OCO2)c1cccs1", "cytotoxicity": "-3.4% (inactive)"}, {"smiles": "O=C(c1ccco1)N1CCN(C(=O)c2cnn3c2NC(c2cccs2)CC3C(F)(F)F)CC1", "note": "(stereo not given)", "cytotoxicity": "-5% (inactive)"}, {"smiles": "Cc1ccc(C(=O)Nc2nc3ccccc3n2CCN2CCCC2)cc1", "cytotoxicity": "1.6% (inactive)"}, {"smiles": "CCOC(=O)c1cn(CC)c2cc(N3CCCCC3)c(F)cc2c1=O", "cytotoxicity": "3.7% (inactive)"}, {"smiles": "COc1ccc(/C=N/n2cnnc2SCc2ccccc2)cc1", "cytotoxicity": "3.5% (inactive)"}, {"smiles": "Cc1cc(C(=O)NCCN2CCN(c3cccc(Cl)c3)CC2)n(-c2ccccc2)n1", "cytotoxicity": "55.2% (active)"}, {"smiles": "CCOc1ccc(S(=O)(=O)N2Cc3ccccc3CC2C(=O)NCCCn2ccnc2)cc1", "note": "(stereo not given)", "cytotoxicity": "1.9% (inactive)"}, {"smiles": "CC(=O)N(Cc1cc2ccc(C)c(C)c2n2nnnc12)C1CCCC1", "cytotoxicity": "-3.5% (inactive)"}, {"smiles": "CCOC(=O)c1c(CN2CCCCC2)n(C)c2cc(Br)c(OC)cc12", "cytotoxicity": "8.3% (inactive)"}, {"smiles": "COc1ccc(-c2cnc(N)nc2-c2ccc(OC)cc2O)cc1", "cytotoxicity": "-4% (inactive)"}, {"smiles": "Cc1cc(C)nc(NCCCc2ccccc2)n1", "cytotoxicity": "-5.9% (inactive)"}, {"smiles": "COc1ccccc1-c1nc2n(n1)C(c1ccc(Cl)cc1)C(C(N)=O)=C(C)N2", "note": "(stereo not given)", "cytotoxicity": "5.8% (inactive)"}, {"smiles": "Cc1nc(SCC(=O)NCc2ccco2)c2c3c(sc2n1)CCCC3", "cytotoxicity": "-4.3% (inactive)"}, {"smiles": "Cc1[nH]nc2c1C(C1CC=CCC1)C(C#N)=C(N)O2", "note": "(stereo not given)", "cytotoxicity": "0.7% (inactive)"}, {"smiles": "CCNC(=O)C1CC(=O)N(Cc2ccc3c(c2)OCO3)C(=Nc2ccc(F)cc2)S1", "note": "(stereo not given)", "cytotoxicity": "50.6% (active)"}, {"smiles": "Cc1ccc2c(C)nc(Nc3nc(CSc4nnnn4-c4ccccc4)cc(=O)[nH]3)nc2c1", "cytotoxicity": "51% (active)"}, {"smiles": "Cc1ccc(C(=O)Nc2ccccc2N2CCN(C(=O)C(C)C)CC2)cc1C", "cytotoxicity": "-15% (inactive)"}, {"smiles": "COc1ccc(CNC(=O)C2CCNCC2)cc1", "cytotoxicity": "-3.8% (inactive)"}, {"smiles": "O=C(Cn1cnc2ccccc2c1=O)c1ccc2c(c1)OCCO2", "cytotoxicity": "-6.3% (inactive)"}, {"smiles": "CCCCC(CC)C(=O)Nc1ccccc1C(=O)NC(C)C", "note": "(stereo not given)", "cytotoxicity": "6.3% (inactive)"}, {"smiles": "CCOC(=O)CCNC(=O)CNC(=O)OCc1ccccc1", "cytotoxicity": "-3.8% (inactive)"}, {"smiles": "Cc1c(C(=O)Nn2cnnc2)oc2ccccc12", "cytotoxicity": "-26.6% (inactive)"}, {"smiles": "CC(=NCc1ccccc1)C1=C(O)COC1=O", "cytotoxicity": "2.9% (inactive)"}, {"smiles": "Cn1c(CSc2ccccc2)c(C#N)c2ccccc21", "cytotoxicity": "-6.2% (inactive)"}, {"smiles": "COc1ccc(C/C(O)=C(\\C#N)c2nc3ccccc3s2)cc1", "cytotoxicity": "46.3% (inactive)"}, {"smiles": "O=C(Nc1cccnc1)c1cc(-c2cccs2)on1", "cytotoxicity": "14.1% (inactive)"}, {"smiles": "CSCSC1=C(C#N)C(c2ccc(Cl)cc2)C(C(C)=O)=C(C)N1", "note": "(stereo not given)", "cytotoxicity": "-18.3% (inactive)"}, {"smiles": "Nc1nnc(SCc2ccc(F)cc2)s1", "cytotoxicity": "-16.7% (inactive)"}, {"smiles": "COc1ccc(C2CC(c3ccccc3)Nc3nc(NC(=O)c4cccs4)nn32)cc1", "note": "(stereo not given)", "cytotoxicity": "-3.4% (inactive)"}, {"smiles": "c1ccc(N(c2ccccc2)c2nc(N3CCOCC3)nc(N3CCOCC3)n2)cc1", "cytotoxicity": "4.8% (inactive)"}, {"smiles": "Cc1nc(SCc2ccccc2)c(C(F)(F)F)c(=O)[nH]1", "cytotoxicity": "2.3% (inactive)"}, {"smiles": "CCCC(=O)N1CCN(c2ccc(NC(=O)c3cc4ccccc4o3)cc2)CC1", "cytotoxicity": "-13.7% (inactive)"}, {"smiles": "CCOC(=O)N1CCN(C(=O)c2ccc3c(=O)n(Cc4ccc(OC)cc4)c(=S)[nH]c3c2)CC1", "cytotoxicity": "-14.8% (inactive)"}, {"smiles": "O=C(Cc1nc2ccccc2[nH]1)NCc1ccco1", "cytotoxicity": "-7.1% (inactive)"}, {"smiles": "COCCOC(=O)c1[nH]c2c(c1C)C(=O)CC(c1cc(OC)ccc1OC)C2", "note": "(stereo not given)", "cytotoxicity": "16.4% (inactive)"}, {"smiles": "Cc1ccc(-c2nn(CC(=O)NCCN3CCOCC3)c(=O)c3ccccc23)cc1", "cytotoxicity": "0.5% (inactive)"}, {"smiles": "COc1ccccc1-n1nnnc1SCc1ccccc1", "cytotoxicity": "-13.8% (inactive)"}, {"smiles": "O=C(Nc1ccc2nc(-c3ccccc3)oc2c1)c1ccco1", "cytotoxicity": "68.7% (active)"}, {"smiles": "CN1CCN(/C=C2\\SC(=S)NC2=O)CC1", "cytotoxicity": "-23.4% (inactive)"}, {"smiles": "Brc1cnn(-c2nc(N3CCOCC3)nc(N3CCOCC3)n2)c1", "cytotoxicity": "5.8% (inactive)"}, {"smiles": "COc1ccc(N2CCN(Cc3nc(N)nc(Nc4ccc(C)c(Cl)c4)n3)CC2)cc1", "cytotoxicity": "7.9% (inactive)"}, {"smiles": "COc1cccc(-c2cc(C(=O)N3CCN(c4ncccn4)CC3)c3ccccc3n2)c1", "cytotoxicity": "-4.1% (inactive)"}, {"smiles": "CCOC(=O)C(C)Oc1cccc2c(=O)n(CC(=O)NCc3ccc4c(c3)OCO4)ccc12", "note": "(stereo not given)", "cytotoxicity": "53% (active)"}, {"smiles": "COc1cccc(NC2=NC3(CCCCC3)N=C(N)N2)c1", "cytotoxicity": "3.1% (inactive)"}, {"smiles": "COc1ccc(CCNC(=O)COc2nsnc2N2CCOCC2)cc1OC", "cytotoxicity": "-12.4% (inactive)"}, {"smiles": "COc1ccc(-c2nc3cc(NC(=O)c4ccc5c(c4)OCO5)ccc3o2)cc1", "cytotoxicity": "1.2% (inactive)"}, {"smiles": "CCN(CC)C(=O)CSc1nnc(-c2cccs2)n1Cc1ccco1", "cytotoxicity": "17.7% (inactive)"}, {"smiles": "N#Cc1c(NCCCO)nc(-c2ccccc2)c2c1CCCC2", "cytotoxicity": "38.6% (inactive)"}, {"smiles": "COc1cccc(CN(Cc2cccnc2)S(=O)(=O)c2ccc(-n3cnnn3)c(C)c2)c1OC", "cytotoxicity": "-18% (inactive)"}, {"smiles": "CCCC(=O)Nc1sc2c(c1C#N)CCCC2", "cytotoxicity": "2.6% (inactive)"}]}]}
